The list is not random: actives were taken first. Their share in the collection is about 0.93%.
697 NFkB inh: inhibitors of the PMA/ionomycin-induced NF-kB reporter in 697 B cells | 330,000 tested, 0.33% active | AID 435022 | 697 B-cell NF-kB luciferase reporter, 16 h | inhibition, % at 4 µM; in the data active = inhibition above about 35%
CFTR F508del cor: CFTR F508del correction in bronchial cells; CFBE cells, YFP halide quenching; stimulated with forskolin plus potentiator P3; % fluorescence drop versus neutral controls; AID 720511; activity (quench increase), % at 7.58 µM; 350,000 tested, 0.36% active;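 active = mean added fluorescence quench of at least 8% versus neutral control, with both replicates also reaching 8%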;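 also: cells transiently co-express mutant CFTR-F508del with the halide-sensitive YFP; corrector assay measuring rescue of mutant channel to the surface after 24 h compound exposure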
Jurkat NFkB inh: lowers PMA/ionomycin-induced NF-kB signal in Jurkat cells; AID 435003; inhibition, % at 4 µM; 330,000 tested, 0.53% active; PMA/ionomycin-induced NF-kB luciferase reporter, luminescence; in the data active = inhibition above about 50%
HIF activator: HIF pathway transcriptional activation | AID 1910 | 300,000 tested, 0.32% active | U2OS HRE-luciferase reporter, luminescence; normalized: DMSO 0%, desferrioxamine 100% | activation, % at 7.5 µM (by protocol);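 active = mean activation of at least 10% of the iron chelator positive control signal, with at least half of replicates also reaching 10%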
Hits are given with their value; - = inactive; . = no result shown; ! = a repeat was not active.

SMILES	697 NFkB inh	CFTR F508del cor	Jurkat NFkB inh	HIF activator
O=C(C[C@@H]1C=C[C@@H](NC(=O)C2CCOCC2)[C@@H](CO)O1)Nc1ccccc1	.	-	.	.
Cc1cc(=O)[nH]c(N=N/C(=N/Nc2ccc(O)cc2)c2ccccc2)n1	-	.	-	12
C[C@H](CO)N1C[C@H](C)[C@@H](CN(C)C(=O)NC2CCCCC2)Oc2cc(C#Cc3cccc(F)c3)ccc2S1(=O)=O	.	-	.	.
Cn1c(C(=O)c2ccccc2[N+](=O)[O-])nc2ccccc21	-	8.6	-	-
COc1ccc2c3c([nH]c2c1)[C@@H](CO)N(Cc1ccccc1)CC31CCN(C(=O)c2cccnc2)CC1	.	-	.	.
COc1ccc(C(=O)Nc2nc3ccccc3[nH]2)cc1OC	-	-	-	-
O=C(CN1CCOCC1)NCC[C@H]1CC[C@@H](NC(=O)Cc2ccccn2)[C@@H](CO)O1	.	-	.	.
Cc1cc(C)nc(N/N=C/c2ccccc2OCc2ccc(Br)cc2)n1	-	.	-	-
Cc1nc(C(=O)Nc2ccc(Cl)cc2)sc1C1(C)CC(c2cccc([N+](=O)[O-])c2)=NO1 (stereo not drawn)	-	-	-	-
CC(C)NC(=O)N[C@H]1CC[C@H](CC(=O)NCc2ccc(Oc3ccccc3)cc2)O[C@H]1CO	.	-	.	.
COc1ccc(-c2cn(CC[C@H]3CC[C@@H](NS(=O)(=O)c4ccccc4C)[C@H](CO)O3)nn2)cc1	.	-	.	.
Cc1cc(C)nc(Nc2nc(C(N)c3ccccc3)cs2)n1 (stereo not drawn)	.	-	.	.
COc1cccc(CN2CCC(N(CCc3ccccc3)Cc3ccccc3)CC2)c1OC	-	.	-	582
N#Cc1c(-c2ccc(F)cc2)c(-c2ccc(F)cc2)nn(CCO)c1=O	.	18	.	.
Cc1ccc(NC(=O)COC(=O)CCC2CCCC2)c(Br)c1	-	9.4	-	.
Oc1ccc2ccccc2c1C=NNc1ccccn1	.	9.7	.	.
COCC(=O)Nc1ccc2c(c1)C(=O)N(C)C[C@H](OC)[C@H](C)CN(C(=O)Cc1cccnc1)[C@H](C)CO2	.	-	.	.
CCN(CC(=O)NCc1ccc(F)cc1)C(=O)/C=C/c1ccc(OC)cc1	-	-	-	-
CCNC(=O)[C@H]1[C@H](CO)[C@H]2Cn3c(ccc(-c4ccc(F)cc4)c3=O)[C@@H]1N2Cc1ccccc1F	.	-	.	.
CO[C@@H](CN(C)S(=O)(=O)c1ccc(C)cc1)[C@H](C)CN([C@@H](C)CO)S(=O)(=O)c1cccc(Cl)c1	.	11	.	.
C[C@H]1CN([C@@H](C)CO)S(=O)(=O)c2ccc(C#Cc3ccc(F)cc3)cc2O[C@@H]1CN(C)C(=O)NC1CCCCC1	.	-	.	.
CN(C)S(=O)(=O)c1ccc(NC(=S)NC(=O)C2CCC2)cc1	-	-	-	-
COc1ccc(C(C)=O)cc1CS(=O)(=O)CC(=O)NCCc1c[nH]c2ccccc12	-	12	-	.
COc1ccc(N/N=C(/N=Nc2nc(C)cc(=O)[nH]2)c2ccccc2)cc1	-	.	-	143
CO[C@@H]1CN(C)C(=O)c2cc(NC(=O)c3cc(C)on3)ccc2OC[C@@H](C)N(S(=O)(=O)c2cccc(F)c2)C[C@H]1C	.	-	.	.
SMILES	697 NFkB inh	CFTR F508del cor	Jurkat NFkB inh	HIF activator
CN(C)C(=O)C[C@H]1C=C[C@H](NC(=O)C2CCC2)[C@H](CO)O1	.	-	.	.
COc1ccc(N(C(=O)Cc2cccs2)C(C(=O)NC2CCCC2)c2ccncc2)cc1OC (stereo not drawn)	-	-	-	-
CCOC(=O)C1CCCN(C(=O)c2ccc3nc(-c4ccc(OC)c(OC)c4)c(-c4ccc(OC)c(OC)c4)nc3c2)C1 (stereo not drawn)	-	-	-	-
CCN(CC(=O)Nc1cc(Cl)ccc1-n1cncn1)Cc1nc2ccccc2c(=O)[nH]1	-	14	-	.
O=C(Cc1ccccn1)NCC[C@@H]1CC[C@H](NC(=O)Nc2ccc(C(F)(F)F)cc2)[C@H](CO)O1	.	12	.	.
C=C(C)CNC(=O)c1ccc2nc(Cc3ccc(OC)cc3)oc2c1	-	-	-	11
CCOC(=O)c1c(C)[nH]c(C)c1C(=O)COC(=O)c1ccc([N+](=O)[O-])s1	-	9.3	-	.
Cn1cccc1-c1cc(C(=O)N/N=C/c2cc(Br)ccc2O)[nH]n1	-	-	-	10
O=Cc1ccccc1OCc1ccc2c(c1)OCO2	-	11	-	-
C[C@H]1CN([C@@H](C)CO)S(=O)(=O)c2ccc(C#CC3CC3)cc2O[C@@H]1CN(C)Cc1cncnc1	.	-	.	.
C/C(=N\NC(=O)c1cc(-c2cccnc2)nc2ccccc12)c1ccccc1O	-	-	-	18
CCOc1cccc(-c2c(C(=O)N/N=C/c3ccc(Br)cc3)nnn2-c2nonc2N)c1	-	-	-	10
C[C@H](CO)N1C[C@H](C)[C@@H](CN(C)C(=O)Nc2ccc(F)cc2)OCCCC[C@H](C)Oc2ccc(NC(=O)Nc3ccc(F)cc3)cc2C1=O	.	-	.	.
CCCCn1c(=O)c2c(O)cc(=O)oc2c2ccccc21	-	.	-	22
O=C(Nc1cccc(F)c1)N1CCCCN2[C@@H](CO)[C@H](c3ccc(C#CC4CC4)cc3)[C@@H]2C1	.	8.6	.	.
CCOCc1nnc(NC(=O)c2ccc3c(c2)OCO3)s1	-	-	-	-
O=Cc1cc(N=Nc2ccccc2Cl)ccc1O	-	-	-	17
C[C@H]1CN([C@@H](C)CO)C(=O)c2cc(NS(=O)(=O)c3ccc(Cl)cc3)ccc2O[C@H]1CN(C)CC1CCCCC1	.	-	.	.
O=C(Cc1ccsc1)OCC(=O)c1ccccc1	-	14	-	.
Cc1nnsc1C(=O)N/N=C/c1ccc2ccccc2c1O	-	.	-	115
CN1C(=O)c2cc(NC(=O)Cc3ccccc3)ccc2OC[C@@H]2O[C@H](CC(=O)NCc3ccc(Cl)cc3)CC[C@H]21	.	10	.	.
CC(C)c1nc(CNC(=O)CCc2nnc(-c3ccsc3)o2)cs1	-	-	-	49
Oc1ccc(/C=N/Nc2ccc(C(F)(F)F)cn2)c(O)c1	-	-	-	14.8
CC(C)COc1cccc(C(=O)NNC(=O)C2COc3ccccc3O2)c1 (stereo not drawn)	-	-	-	26
COc1ccc(CN(C2CCCCC2C)S(=O)(=O)c2ccc(S(=O)(=O)N(C)C)cc2)cc1OC (stereo not drawn)	-	.	-	-
SMILES	697 NFkB inh	CFTR F508del cor	Jurkat NFkB inh	HIF activator
O=C(C[n+]1ccn(CCCNP2(=O)C=C(c3ccccc3)OC(c3ccccc3)=C2)c1)c1cccs1	-	-	-	101.2
CCc1nc(N)nc(N)c1-c1ccc(Cl)c(N=[N+]=[N-])c1	.	-	.	.
COc1ccc(N(C)S(=O)(=O)c2cccc(C(=O)NCC3CCCCC3)c2)cc1	.	8.7	.	-
O=C(Nc1ccc(F)cc1)N1CCCCN2[C@H](C1)[C@H](c1ccc(-c3cccc(F)c3)cc1)[C@@H]2CO	.	8.9	.	.
COc1ccc(-c2noc(N3CCC(C(=O)Nc4ccccc4F)CC3)n2)cc1	-	-	-	-
O=C(c1ccccc1)N1CC(=O)N2[C@H](C1)[C@@H](c1ccc(C#CCC3CCCC3)cc1)[C@@H]2CO	.	-	.	.
Cn1cnc(S(=O)(=O)N[C@@H]2CC[C@@H](CC(=O)N3CCN(c4ccccc4)CC3)O[C@@H]2CO)c1	.	-	.	.
C/C=C/c1ccc([C@@H]2[C@@H](CO)N(C(=O)C3CC3)C23CN(S(=O)(=O)CC)C3)cc1	.	-	.	.

From PubChem
